From PubChem BioAssay (NCI)
The panel holds about 79,000 compounds, 15% with a hit somewhere; the sample as a whole holds those more often. Activity calls are given as the source filed them. Rule as the data show it: active = growth inhibition above about 70%; inactive = the rest.

Tests used:
[1] = NCI Yeast Anticancer Drug Screen. Data for the rad50 strain (AID 155);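 also: 0% = growth of vehicle-only cultures of the same strain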; details: S. cerevisiae rad50 strain growth inhibition; at 50.0 µM; active compounds read high
Procedure, shortened: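 Cells are treated with compound, grown, and their growth is then scored against vehicle-only cultures of the same repair-deficient yeast strain.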

[2] = NCI Yeast Anticancer Drug Screen. Data for the mec2-1 strain (AID 157); details: S. cerevisiae mec2-1 strain, at 50.0 µM, active compounds read high
Procedure, shortened: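 Strain: mec2-1 (DNA repair/cell cycle alteration). Compound exposure, then growth measured; inhibition expressed relative to vehicle.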

[3] = NCI Yeast Anticancer Drug Screen. Data for the sgs1 mgt1 strain (AID 161);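 also: 0% = growth of cultures given vehicle only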; details: S. cerevisiae sgs1 mgt1 strain, at 50.0 µM, active compounds read high
Procedure, shortened: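 Inhibition of yeast growth, normalised to vehicle-treated controls, is reported for a strain bearing genetic alterations in DNA damage repair.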

[4] = NCI Yeast Anticancer Drug Screen. Data for the cln2 rad14 strain (AID 165);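 also: 0% = growth equal to vehicle treated cultures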; details: S. cerevisiae cln2 rad14 strain, at 50.0 µM, active compounds read high
Procedure, shortened: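 Compounds are applied to the cln2 rad14 yeast strain, and growth is then compared with that of vehicle-treated cultures to give inhibition.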

[5] = NCI Yeast Anticancer Drug Screen. Data for the bub3 strain (AID 167); details: S. cerevisiae bub3 mutant strain, at 50.0 µM, active compounds read high
Procedure, shortened: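 Part of a panel of yeast mutants defective in DNA damage repair or cell cycle regulation. Each strain is grown with compound, and inhibition is calculated relative to solvent-treated cultures.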

[6] = NCI Yeast Anticancer Drug Screen. Data for the mlh1 rad18 strain (AID 175); details: S. cerevisiae mlh1 rad18 strain growth inhibition; at 50.0 µM; active compounds read high
Procedure, shortened: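 Read-out is yeast growth inhibition, calculated against vehicle-only controls. The compound was applied to a strain engineered with DNA damage repair alterations.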

Measured: growth inhibition

CC(=O)CC(=O)C(C)C.[Cu+2]
inactive: [1] -7.6% | [2] -15.9% | [3] -17.1% | [4] -17.9% | [5] -21.5% | [6] -17.4%

O=C([O-])C[n+]1ccccc1
inactive: [1] -11.3% | [2] -2.75% | [3] -14.5% | [4] -35.9% | [5] -19.1% | [6] -14.4%

FC(F)(F)C1(C(F)(F)F)C2CCC3(CC(F)(F)C(F)(F)S3)C1C2 (stereo unspecified)
inactive: [1] -1.05% | [2] -27.9% | [3] -4.25% | [4] 22.9% | [5] 7.65% | [6] 30.6%

OC1COC2CC(Nc3ccccn3)OC12 (stereo unspecified)
inactive: [1] -36.8% | [2] -41.2% | [3] -15.8% | [4] 0% | [5] -10.2% | [6] -13.6%

C=CCNC=O
inactive: [1] 2.55% | [2] 3.6% | [3] -6.4% | [4] -5.05% | [5] 14.4% | [6] -18.1%

O=C1CC2C(=O)N(Cc3ccccc3)C(=O)C2C(=O)N1 (stereo unspecified)
inactive: [1] -3.1% | [2] -12.9% | [3] -5.3% | [4] 1.85% | [5] -3.1% | [6] 1.25%

CCOC(=O)NN(C(=O)OCC)C(C(C)=O)c1ccccc1 (stereo unspecified)
inactive: [1] 3.95% | [2] -3.35% | [3] -10.8% | [4] -9.35% | [5] -0.7% | [6] 17.3%

Nc1ccccc1Sc1ccc(C(=O)O)cc1[N+](=O)[O-]
inactive: [1] 19.6% | [2] 20.2% | [3] 7.75% | [4] -3.55% | [5] 22.2% | [6] -6.5%

O=C(Nc1ccc(Cl)cc1[N+](=O)[O-])N1CCN(c2ccccc2)CC1
inactive: [1] -8.35% | [2] 21.9% | [3] 29.4% | [4] -10.3% | [5] 44.3% | [6] 28.1%

COc1ccc(C(O)C(C)C(O)(C(F)(F)F)C(F)(F)F)cc1 (stereo unspecified)
inactive: [2] 67.7% | [4] 63.8%
active: [1] 70.5% | [3] 89.3% | [5] 72.7% | [6] 90%

FC(F)(F)c1ccc2c(c1)N(CCCN1CCN(CCN3CCCCC3)CC1)c1ccccc1S2
active: [1] 88.9% | [3] 89% | [5] 87.4% | [6] 91.8%
inactive: [2] 46% | [4] 27.2%

O=C1c2cccc(O)c2C(=O)c2c(OC3OC(CO)C(OC4OC(CO)C(O)C(O)C4O)C(O)C3O)cccc21 (stereo unspecified)
active: [1] 94.2%
inactive: [2] 36.2% | [3] 32.5% | [4] -5.55% | [5] 4.15% | [6] 31.4%

N#CC(NNC(=O)c1ccccc1O)c1cccc(O)c1 (stereo unspecified)
inactive: [1] 10.8% | [2] -0.25% | [3] 10.6% | [4] -6.7% | [5] 25.7% | [6] -25%

Cc1cc2c(C(C)C)c(O)c(O)c(C=Nc3cccc(O)c3)c2c(O)c1-c1c(C)cc2c(C(C)C)c(O)c(O)c(C=Nc3cccc(O)c3)c2c1O
inactive: [1] 27.8% | [2] 26% | [3] 44% | [4] 46.1% | [5] 50.8% | [6] 58.3%

CC(=O)OCC1OC(n2c(Br)nc3c(N)ncnc32)C(O)C1O (stereo unspecified)
inactive: [1] -3.35% | [2] -4.5% | [3] -16.4% | [4] -12.2% | [5] -0.7% | [6] -29.4%

COC(=O)CNC(=O)Nc1cc(N2C(=O)ON3C2C(C)(C)N(O)C3(C)C)ccc1C (stereo unspecified)
inactive: [1] 2.95% | [2] 13.8% | [3] 16.9% | [4] 20.6% | [5] 15.2% | [6] -22.6%

CC(=O)CCC(=O)CC(=O)CCC(=O)Nc1cc(Cl)ccc1Cl
inactive: [1] 15.3% | [2] 24.2% | [3] 19.9% | [4] 31.2% | [5] 2.5% | [6] 6.2%

CCOC(CCc1c(C)nc[nH]c1=O)OCC
inactive: [1] -1.8% | [2] 3.7% | [3] -2.35% | [4] -35.4% | [5] 16.2% | [6] -7.9%

COc1cc([C@@H]2OCC3C(c4ccc5c(c4)OCO5)OCC32)cc(OC)c1OC (stereo partly specified)
inactive: [1] 9.9% | [2] -17.2% | [3] 24.2% | [4] 28.6% | [5] 43.4% | [6] 18.4%

Cc1cc(N(CCC#N)CCC#N)ccc1/C(N=Nc1ccccc1)=N\NC(=O)c1ccccc1
inactive: [1] 22.3% | [2] 16.6% | [3] 11.2% | [4] -8.5% | [5] -16.1% | [6] 31.8%

NC(=O)C(=O)C(c1ccccc1)S(=O)(=O)Cc1ccccc1 (stereo unspecified)
inactive: [1] -59.5% | [2] -39.1% | [3] -40.3% | [4] -13.7% | [5] -25.4% | [6] -32.1%

CCC(C)N(C(C)=O)C(C)CC (stereo unspecified)
inactive: [1] -4.15% | [2] -17.2% | [3] -13.4% | [4] 15.2% | [5] 2% | [6] 1.85%

CCCCCCCCCCCCCCC(CCCCCCCCCCCCCC)c1ccccc1
inactive: [1] 38.4% | [2] -1.25% | [3] 11.6% | [4] -29.4% | [5] -2.65% | [6] 12.2%

CN1C(c2ccccc2)=C(C#N)C(=O)CC(c2ccccc2)N1C (stereo unspecified)
inactive: [1] 26.1% | [2] 11.6% | [3] 30.2% | [4] 14.8% | [5] 11.4% | [6] 21.2%

CCCN1C(=O)CN(S(=O)(=O)c2ccc(Cl)cc2)C1=O
inactive: [1] -1.1% | [2] 4.05% | [3] 3.6% | [4] -8% | [5] -1.25% | [6] -46.9%

CC1CS(=O)(=O)CC(C)S1(=O)=O (stereo unspecified)
inactive: [1] -8.6% | [2] -1.55% | [3] -5.95% | [4] -4.3% | [5] 14.7% | [6] -7.05%

OCc1ccncc1
inactive: [1] -5.85% | [2] -13.2% | [3] -9.65% | [4] -47.4% | [5] 10.4% | [6] -2.05%

CC(=O)Oc1c(C)n(C(C)=O)c2cc(Cl)ccc12
inactive: [1] 1.35% | [2] -5.55% | [3] 15.3% | [4] -45% | [5] 6.15% | [6] -8.3%

CN(C)/N=C\c1ccc([N+](C)(C)C)cc1
inactive: [1] -20.4% | [2] -25.1% | [3] 7.05% | [4] -19.9% | [5] 32.8% | [6] -44.7%

CN(C)CCN=C1Nc2ccccc2C(=O)N2CSCC12 (stereo unspecified)
inactive: [1] -3.25% | [2] -1.95% | [3] -8.7% | [4] -1.25% | [5] -15.3% | [6] 17.3%

CCCN1C(=O)c2cc(=O)[nH]c(O)c2C1C (stereo unspecified)
inactive: [1] -14.2% | [2] -10.9% | [3] -8.75% | [4] 9% | [5] -13.3% | [6] 0.4%

CN(C)Cc1cc(Cl)c(O)c(CN(C)C)c1
inactive: [1] -17.6% | [2] -43.5% | [3] -38.4% | [4] 23.7% | [5] -30.6% | [6] 15.1%

OB(O)c1cccc(B(O)O)c1
inactive: [1] -4.2% | [2] -28.7% | [3] -3% | [4] -7.45% | [5] -21.9% | [6] -10.1%

CCC(=O)Nc1cccc([N+](=O)[O-])c1OC
inactive: [1] -5.35% | [2] 23.4% | [3] -7.45% | [4] -52.2% | [5] 9.15% | [6] -15.2%

O=C(O)C1Cc2c([nH]c3ccccc23)C=N1 (stereo unspecified)
inactive: [1] 27.9% | [2] 11.9% | [3] -2.3% | [4] 22.2% | [5] 16.4% | [6] 33.8%

Cc1cc(-c2cscn2)c(O)c([N+](=O)[O-])c1
inactive: [1] 3.05% | [2] 3.9% | [3] 27.2% | [4] 12.4% | [5] 1.5% | [6] 7.6%

CCCCNC(=O)c1cccc(OC)c1OC
inactive: [1] 2.25% | [2] -1.55% | [3] 4.3% | [4] 2.35% | [5] -5.65% | [6] 3.45%

CC1(C)OCC2OC(O)C(OS(=O)(=O)c3ccc([N+](=O)[O-])cc3)C2O1 (stereo unspecified)
inactive: [1] -5.5% | [2] -2.55% | [3] -0.5% | [4] -33% | [5] -10.9% | [6] -30.3%

COc1cccc(C2CC(c3cc(OC)c(OC)c(OC)c3)CC(c3cccc(OC)c3)N2)c1 (stereo unspecified)
inactive: [1] -5.4% | [2] 1.45% | [3] 15.2% | [4] 16.4% | [5] 19.6% | [6] 5.7%

COc1cccc(NC(=O)CC(=O)NN2C(=O)/C(=C/c3ccc(N(CCC#N)CCC#N)cc3)N=C2c2cc([N+](=O)[O-])ccc2Cl)c1
inactive: [1] 17.4% | [2] -5.05% | [3] 16.4% | [4] -6.7% | [5] 0.3% | [6] 14.6%

CN(C)CC1CCCCCCCCCC(CN(C)C)C1=O (stereo unspecified)
inactive: [1] -26.4% | [2] 19.9% | [3] -11.3% | [4] -1.6% | [5] -21.4% | [6] 66.7%
